Glioma ERSR ind – qHTS for Inducers of the Endoplasmic Reticulum Stress Response (ERSR) in Human Glioma: qHTS. U87-MG GRP78 promoter luciferase reporter, 16 h. Potency, µM, inactives show at the top dose activation, hits mostly activators. 420,000 tested, 0.02% active. AID 602332, 2012; active = well fitted curve in the direction sought with a large enough effect; inconclusive = small, poorly fitted or top-dose-only effect, or another doubt; inactive = no such curve, though single readings can be large; an effect the other way counts as inactive or inconclusive; note: potency is the fitted concentration of half-maximal effect; series mostly up to about 76 µM; % of control where 0% means no effect; nearly all actives have a fitted effect of over 35% in size
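ERSR induction read as luciferase luminescence (Bright-Glo, 10 min at room temperature) in stably transfected human U87-MG glioma cells exposed to compounds for 16 h, using GRP78 as sensor.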
Six1-Eya2 blk – qHTS Assay for Inhibitors of the Six1/Eya2 Interaction; AlphaScreen GST-Six1/His-Eya2 binding, biochemical; active compounds read low; Homeobox protein SIX1 (Homo sapiens) + Protein phosphatase EYA2 (Homo sapiens), …; activity change, % (no concentration beside the values); 360,000 tested, 0.56% active; note: % is set by controls: 0 for no effect and ±100 for the full control effect
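Six1/Eya2 binding was read as AlphaScreen signal after compounds were pinned into GST-Six1 plus His-tagged Eya2 (5X stock 250/500 nM) in pH 8.0 Tris/NaCl/TCEP buffer, beads added, then incubated 1 h, 37 C, dark.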
CtBP-E1A inh – qHTS Assay for Inhibitors of the CtBP/E1A Interaction. CtBP / adenovirus E1A interaction (AlphaScreen). AlphaScreen GST-E1A/His-CtBP binding, 1536-well; active compounds read low. activity change, % (no concentration beside the values). 340,000 tested, 0.49% active. AID 651724, 2012; note: % is set by controls: 0 for no effect and ±100 for the full control effect
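GST-E1A and His-tagged CtBP (125 nM each as 5X stock) were preincubated with pin-transferred compound for 2 h at 37 °C in the dark, then glutathione donor and nickel acceptor beads were added for 1 h before AlphaScreen reading.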
Eya2 inh – qHTS Assay for Inhibitors of the Phosphatase Activity of Eya2; recombinant Eya2, OMFP fluorescence dephosphorylation (OMFP is methylfluorescein phosphate); Potency, µM (doses to about 76.9 µM), for inactives: at the top dose activity, negative = inhibition, hits mostly inhibitors; Protein phosphatase EYA2 (Homo sapiens), O00167; 330,000 tested, 0.006% active; active = well fitted curve in the direction sought with a large enough effect; inconclusive = small, poorly fitted or top-dose-only effect, or another doubt; inactive = no such curve, though single readings can be large; an effect the other way counts as inactive or inconclusive; note: potency is the fitted concentration of half-maximal effect; % is set by controls: 0 for no effect and ±100 for the full control effect
Target sequence (O00167 whole entry, looked up): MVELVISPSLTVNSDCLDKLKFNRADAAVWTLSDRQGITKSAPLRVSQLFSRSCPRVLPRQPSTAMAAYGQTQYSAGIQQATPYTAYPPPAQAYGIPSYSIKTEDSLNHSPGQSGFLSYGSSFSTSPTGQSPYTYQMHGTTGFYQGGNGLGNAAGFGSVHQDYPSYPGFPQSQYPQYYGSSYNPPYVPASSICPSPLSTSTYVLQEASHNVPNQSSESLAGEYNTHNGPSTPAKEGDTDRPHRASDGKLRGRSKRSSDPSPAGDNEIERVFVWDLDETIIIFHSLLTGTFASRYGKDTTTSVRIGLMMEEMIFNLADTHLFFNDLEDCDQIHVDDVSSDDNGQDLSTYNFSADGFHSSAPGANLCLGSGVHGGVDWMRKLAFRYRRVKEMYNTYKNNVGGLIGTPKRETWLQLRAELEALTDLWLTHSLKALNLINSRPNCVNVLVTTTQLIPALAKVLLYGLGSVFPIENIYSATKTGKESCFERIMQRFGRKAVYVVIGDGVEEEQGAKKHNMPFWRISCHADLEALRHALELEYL
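Eya2 (0.2 uM) preincubated 10 min at ambient with compound, then OMFP substrate added at 50 uM; 10 min reaction in 50 mM HEPES pH 7.5, 50 mM NaCl, 5 uM MgCl2, 0.05% BSA, 1 mM DTT. Fluorescence read at Ex 485/Em 525 nm.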
* marks the source's active call; other numbers are inactive results; ? = inconclusive; . = no result given. Sampled rows, rich in hits. Any-hit rate of the full collection: about 0.58%. Cut-off read from the data, not from the text of the source, unless noted: active = activity change below about -65%; inconclusive = mostly about -30% to -63%; inactive = weaker than that.

SMILES | Glioma ERSR ind | Six1-Eya2 blk | CtBP-E1A inh | Eya2 inh
COc1ccc(C(=O)COC(=O)C2CC3CCCC(C2)C3=O)cc1Br (centres undefined) | -4% | -3 | 7 | -15%
COc1cc(OC)c(OC)cc1/C=N/N(C)c1ccccc1 | -1% | -66* | ? | 5%
CCOC(=O)c1c(C)oc2c1c(C=NCc1ccccn1)c(O)c1ccccc12 | 1% | -75* | -1 | 4%
O=C(O)c1cc2cc(Cl)cc(Cl)c2oc1=O | -4% | ? | -74* | 3%
C=CC[n+]1ccc(/C=C2\C=Cc3cc(C)ccc3N2CC)c2ccccc21 | -3% | -73* | -21 | ?
COc1cc(C2NC(=O)NC(C)=C2C(=O)OCc2ccccc2)ccc1O (centres undefined) | -4% | -27 | 5 | -8%
COc1cc(=O)n2c(c1C(=O)N(C)Cc1nonc1C)CCN(C(=O)c1cc(C)ccc1C)CC2 | -5% | . | . | .
COc1ccc(N=NC2C(=O)N(c3ccccc3)N=C2C)cc1 (centres undefined) | 5% | -73* | ? | 12%
COCc1c(C(=O)N2CC3CCC2C3)cnn1-c1nccc(-c2ccccc2OC)n1 (centres undefined) | 1% | . | . | .
Cc1ccc(-c2csc(NC(=O)c3ccccc3F)c2C(=O)O)cc1 | 0% | -70* | . | -7%
O=C(CSC1=NNC(c2ccccn2)S1)Nc1ccccc1 (centres undefined) | -5% | -94* | -94* | -8%
O=C(N/N=C/c1ccccc1Cl)c1ccncc1 | -2% | 2 | . | -23%
CSc1nc(C)cc(OCC(=O)N/N=C/c2ccccc2O)n1 | -3% | -68* | -69* | -5%
COc1ccc(-c2ccc(C(=O)NCc3ccc(N(C)C)cc3)c3occc23)c(C)c1 | 4% | -65* | -66* | .
Cc1cc(C(=O)N/N=C/c2c(C)[nH]n(-c3ccccc3)c2=O)n[nH]1 | 0% | -91* | -94* | 4%
O=C(O)c1ccc2c(c1Nc1ccccc1)C(=O)c1ccccc1C2=O | -5% | -66* | ? | -19%
NC(CCc1ccccc1)c1csc(Nc2ccc(C(F)(F)F)cn2)n1 (centres undefined) | -10% | -9 | -13 | .
CCN(CC)C(=O)c1sc2nc(-c3ccncc3)[nH]c(=O)c2c1C | -2% | 0 | 5 | -6%
CCc1cnc2ccccc2c1/C=C/c1ccc(N(C)C)cc1 | -2% | . | . | .
O=C(O)c1ncn(Cc2ccccc2)c1C(=O)O | 1% | -69* | ? | -13%
CN1C(=O)c2cccc3c(S(=O)(=O)Nc4ccc(O)c(C(=O)O)c4)ccc1c23 | -5% | -72* | ? | -2%
Cc1n[nH]c(=S)n(NC(=O)CC(=O)Nn2c(=S)[nH]nc(C)c2=O)c1=O | -3% | -87* | 24 | 11%
COc1cc(CN2CCCC(n3cc(C(=O)N4CCCCC4)nn3)C2)cc2c1OCO2 (centres undefined) | -4% | . | . | .
Cc1ccc2nccnc2c1 | -11% | . | . | .
O=C(CNCc1ccccn1)N1CCc2ccccc2C1 | 4% | -89* | -95* | -5%
SMILES | Glioma ERSR ind | Six1-Eya2 blk | CtBP-E1A inh | Eya2 inh
COc1cc(C=O)c(Br)cc1OCC(=O)NCCc1ccccc1 | -3% | 1 | . | -6%
Cc1cccc2[nH]cc(/C=C3/C=Nc4ccccc43)c12 | -1% | . | . | .
O=C(Nc1nc(-c2ccccn2)cs1)c1cc2ccccc2o1 | ? | -77* | -68* | 6%
O=C(NC(O)C(=O)c1ccccc1)c1ccccn1 (centres undefined) | -4% | 0 | 11 | -5%
CCC(=O)Nc1nnc(SCC(=O)Nc2cccc(Cl)c2)s1 | -3% | 3 | 0 | 5%
COc1cccc(-c2nn3c(-c4ccccn4)nnc3s2)c1 | 4% | ? | ? | -3%
CC(=O)Nc1ccccc1-c1nc(CNC(=O)c2cccc(-n3cccn3)c2)c(C)o1 | -2% | . | . | .
Cc1ccc(C(=O)Sc2cccccc2=O)cc1 | 7% | -77* | -89* | 4%
CC1=NN(c2ccccc2)C(=O)C1N=Nc1ccc(N)cc1 (centres undefined) | -7% | -71* | ? | -4%
COc1ccccc1C1CN(CCNC(=O)[C@@H]2CSC(=O)N2)Cc2ccccc2O1 (some centres undefined) | -4% | . | . | .
Cc1ccc(S(=O)(=O)Nc2cc(C(C(=O)OC(C)C)C(=O)C(F)(F)F)c(O)c3ccccc23)c(C)c1 (centres undefined) | -2% | -77* | -21 | -25%
COc1ccc(C(=O)NCc2nc(-c3ccccc3NC(=O)c3cc(C)oc3C)oc2C)cc1F | -2% | . | . | .
Cc1nc(CC(=O)NCC2Cc3cc(F)cc(-c4ccc(F)c(C)c4)c3O2)cs1 (centres undefined) | -3% | . | . | .
COc1ccc(OC)c(-c2cc(Cl)c3c(c2)CC(CNC(=O)C(C)N2CCOCC2)O3)c1 (centres undefined) | 0% | . | . | .
CCOC(=O)CSc1nc2c(sc(=S)n2-c2ccc(CC)cc2)c(=O)[nH]1 | 40µM* | 3 | -7 | -3%
COc1cc2nc(N(C)C)c(CNC3CCOC(C)(C)C3)cc2c(OC)c1OC (centres undefined) | -2% | . | . | .
Cc1c(Cl)cccc1NC(=O)CSc1ccc(-c2ccccn2)nn1 | -2% | . | . | .
COc1cc2[nH]c(=S)nc(Nc3ccc(NC(C)=O)cc3)c2cc1OC | 0% | -88* | -90* | -11%
Cc1ccc(CNC(=O)c2nn(C)c(C)c2[N+](=O)[O-])cc1 | -5% | -5 | -2 | 3%
Nc1ccc2nc(N)sc2c1 | 2% | 4 | 0 | .
C(=NNc1ccc2ccccc2n1)c1ccccn1 | -10% | -69* | -69* | .
Cc1nc2ncccn2c1-c1csc(Nc2ccc(O)cc2)n1 | -2% | -87* | -90* | 6%
Cc1cccc(C(=O)NC(=S)NNC(=O)c2ccccc2Cl)c1 | ? | -9 | -3 | 8%
Cc1nnsc1C(=O)NCC1Cc2cccc(-c3ncccn3)c2O1 (centres undefined) | -3% | . | . | .
CN1C(=O)/C(=C2/C=Cc3ccccc3N2CCCS(=O)(=O)O)SC1=S | 8% | -20 | -15 | ?
OCCCNCc1cc2ccc(F)cc2nc1N1CCN(c2cccc(Cl)c2)CC1 | -3% | . | . | .
CN(CC(=O)Nc1cccc(F)c1)C(=O)c1ccc(C(=O)c2ccccc2)cc1 | -1% | 2 | -2 | 12%
CCN(CC)CCN(C(=O)CN1C(=O)c2ccccc2C1=O)c1nc2cc3c(cc2s1)OCO3 | -3% | -10 | -83* | 6%
NC(=S)N/N=C/c1ncc(C(F)(F)F)cc1Cl | ? | -85* | -85* | 11%
